This is a sample that favours compounds with a hit; in the whole collection about 4.1% have one here.
KLF5 inhibitor – KLF5 expression inhibitors, primary screen, DLD-1 cells, luminescence. AID 1700, 2009. inhibition, % at 5 µM. hit rate 0.23% among 290,000. DLD-1 KLF5 promoter-luciferase reporter;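 active means inhibition above a per-plate limit of that plate's mean compound inhibition plus 3 SD, cut at about 60% in these data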;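 further: 0% = DMSO wells and 100% = LY294002 at 200 µM; higher means less KLF5 promoter-driven luciferase light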
697 NFkB inh – inhibitors of PMA/ionomycin-induced NF-kB reporter, 697 cells, primary screen, B-cell NF-kB inhibitor project, cell-based, luminescence, uHTS; 697 B-cell NF-kB luciferase reporter, 16 h; inhibition, % at 4 µM; hit rate 0.33% among 330,000; in the data active means inhibition above about 35%
Mdm2 MdmX PPI – inhibitors of human Mdm2-MdmX association, primary screen, cell-based, luminescence, split luciferase, SaOS-2, uHTS. AID 485346, 2010. inhibition, % at 8 µM. Protein Mdm4 (Homo sapiens) + E3 ubiquitin-protein ligase Mdm2 (Homo sapiens), …. SaOS-2 split-luciferase Mdm2/MdmX complementation. hit rate 3% among 330,000;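 active means inhibition of at least 50% at 8 µM in the primary screen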
Target sequence (O15151 whole entry, looked up): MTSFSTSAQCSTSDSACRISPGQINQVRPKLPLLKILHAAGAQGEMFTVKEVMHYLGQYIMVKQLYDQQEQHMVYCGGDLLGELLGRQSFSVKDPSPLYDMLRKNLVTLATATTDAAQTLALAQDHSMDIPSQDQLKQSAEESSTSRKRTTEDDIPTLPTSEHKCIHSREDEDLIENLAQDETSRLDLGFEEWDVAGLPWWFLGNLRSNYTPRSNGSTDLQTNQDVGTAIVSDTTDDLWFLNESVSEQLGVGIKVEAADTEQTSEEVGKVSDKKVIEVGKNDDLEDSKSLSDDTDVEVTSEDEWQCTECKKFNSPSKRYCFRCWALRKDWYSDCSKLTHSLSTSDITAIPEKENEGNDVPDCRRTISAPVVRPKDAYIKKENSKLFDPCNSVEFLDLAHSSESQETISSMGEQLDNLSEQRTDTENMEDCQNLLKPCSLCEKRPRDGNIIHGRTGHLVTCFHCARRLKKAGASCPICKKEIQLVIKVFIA
Target sequence (Q00987 whole entry, looked up): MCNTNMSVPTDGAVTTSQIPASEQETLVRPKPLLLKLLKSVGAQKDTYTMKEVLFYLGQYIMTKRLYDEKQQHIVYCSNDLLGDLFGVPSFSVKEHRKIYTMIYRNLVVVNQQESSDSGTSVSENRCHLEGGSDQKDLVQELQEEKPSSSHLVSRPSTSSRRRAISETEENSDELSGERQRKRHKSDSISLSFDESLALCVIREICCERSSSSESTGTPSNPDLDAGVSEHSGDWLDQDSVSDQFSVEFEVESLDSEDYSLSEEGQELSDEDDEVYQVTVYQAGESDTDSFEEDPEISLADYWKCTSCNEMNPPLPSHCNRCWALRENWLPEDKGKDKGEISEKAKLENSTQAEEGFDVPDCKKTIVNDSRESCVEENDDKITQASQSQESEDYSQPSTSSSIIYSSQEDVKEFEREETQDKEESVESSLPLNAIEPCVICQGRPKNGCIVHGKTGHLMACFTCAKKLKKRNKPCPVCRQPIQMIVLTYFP
Gli-Sufu block – Gli-Sufu pathway antagonists, primary screen, luciferase luminescence, Sufu-KO-LIGHT cells, uHTS. Sufu-KO-LIGHT fibroblasts, Gli luciferase reporter luminescence. inhibition, % at 5 µM. hit rate 0.74% among 340,000. AID 588413, 2011;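 active means inhibition above about 55%, limit read from the data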;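 further: 0% = DMSO-treated cells and 100% = wells with medium but no cells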
aSyn UTR inh – MLPCN primary screen, SNCA 5' untranslated region; inhibition, % (tested at 7.5 µM); hit rate 0.82% among 300,000; alpha-synuclein 5'UTR reporter, inhibitor activity; AID 1813, 2009; in the data active means inhibition above about 60%; inconclusive means no clear call, values can overlap the other calls;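 further: H4 neuroglioblastoma cells stably carrying SNCA 5'UTR luciferase fusion; 0% = DMSO wells and 100% = positive control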
Jurkat NFkB inh – inhibitors of induced NF-kB luciferase reporter, primary screen, TCR NF-kB activation inhibitor project, cell-based, luminescence, uHTS | Jurkat, PMA/ionomycin-induced NF-kB luciferase reporter | inhibition, % at 4 µM | hit rate 0.53% among 330,000; in the data active means inhibition above about 50%
Mdm2-MdmX conf – Mdm2-MdmX complex disruptors, retested hits, confirmation, luminescence, single concentration | shares compounds with Mdm2 MdmX PPI | Mdm2-MdmX binding, luminescent assay | inhibition, % at 8 µM | hit rate 55% among 10,000 | AID 489028, 2010; in the data active means inhibition above about 40%
Full FLuc ctr – full-length luciferase signal inhibition, confirmation, counter-screen for Mdm2/MdmX interaction inhibitor project, cell-based, single concentration, SaOS-2. shares compounds with Mdm2 MdmX PPI. hit rate 77% among 6,200. SaOS-2 full-length luciferase counterscreen, luminescence. inhibition, % at 8 µM;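 active means mean inhibition at 8 µM reaching about 37%, which flags the compound as non-specific, limit read from the data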;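 further: p53-null SaOS-2 cells with luciferase driven by a doxycycline-inducible promoter; compound on cells about two nights before reading with doxycycline added after day one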
* hit, by the source's call; ? = inconclusive; / = not tested or not shown.

SMILES	KLF5 inhibitor	697 NFkB inh	Mdm2 MdmX PPI	Gli-Sufu block	aSyn UTR inh	Jurkat NFkB inh	Mdm2-MdmX conf	Full FLuc ctr
CCn1c(C)c(C(=O)Nc2ccc(OC)cc2)c2cc(OC)ccc21	-91	-53	7	-35	-86	-48	/	/
COC(=O)CC(NC(=S)N1CC2C[C@@H](C1)Cn1c2cccc1=O)C(=O)OC (stereo not given in full)	-27	17	-18	8	-7	-1	/	/
CCCC(C)C(=O)NC1CCSC1=O (stereo not given)	-2	20	18	-1	9	-5	/	/
O=C1CC(=O)N(Cc2ccccc2)C(=S)N1	-25	6	13	-6	0	5	/	/
Cc1ccc(C(=O)N[C@@H](C)CN2C3=NC[C@@H](Cc4ccccc4)N3C[C@H]2Cc2ccc(O)cc2)cc1Br	-8	7	69*	-9	5	7	33	/
Cn1c(O)c(C(=N)COc2cccc(Cl)c2)c(=O)n(C)c1=O	-19	8	4	-4	-58	14	/	/
Clc1ccccc1CNC1CN2CCC1CC2 (stereo not given)	-19	-25	17	6	9	2	/	/
CCCC1CCCCC12C(=O)NC(=O)NC2=O (stereo not given)	/	/	/	19	/	/	/	/
CC1Oc2cc3c(-c4c(O)cc(O)c5c(O)c6c(cc45)OC(C)C(C)C6=O)c(O)cc(O)c3c(O)c2C(=O)C1C (stereo not given)	30	-3	89*	68*	87*	1	73*	22
CC(C)CNC(=O)c1c(N)n(Cc2ccc3c(c2)OCO3)c2nc3ccccc3nc12	6	-9	61*	7	19	-8	15	/
COC(=O)C1=C(c2ccc(F)cc2OCc2ccccc2)C[C@@H]2CC[C@H]1N2C(=O)NCc1ccc([N+](=O)[O-])cc1	/	9	47	13	/	-6	/	/
COc1ccc(OCC(=O)N2CCN(CC3CC4C=CC3C4)CC2)cc1 (stereo not given)	3	9	-9	8	-24	4	/	/
COc1ccc(NC(=O)c2cn(CCC#N)nc2-c2cccc([N+](=O)[O-])c2)cc1	-35	31	-21	5	24	8	/	/
O=C(COc1ccc(Cl)cc1)N(c1ccc(Cl)cc1)C1CN2CCC1CC2 (stereo not given)	-28	-2	51*	15	-22	-7	39	75*
CCN(CC)c1ccc(CNCCc2ccccc2F)cc1	1	-1	54*	10	11	15	48*	61*
Clc1ccc2c(c1)C(OC1CN3CCC1CC3)c1ccccc1CS2 (stereo not given)	11	11	64*	14	-22	19	39	61*
Cc1ccc(C2(O)CN3CCC2CC3)cc1 (stereo not given)	-44	-3	6	-5	12	-9	/	/
CNc1ccc2oc(C[C@H]3O[C@@]4(CC[C@H]3C)O[C@H]([C@H](C)C(=O)c3ccc[nH]3)[C@H](C)C[C@H]4C)nc2c1C(=O)O	/	-61	100*	83*	117*	23	98*	52*
c1ccc2c(c1)Sc1ccccc1N2CC1CN2CCC1CC2 (stereo not given)	-30	-29	75*	2	-23	8	44*	84*
O=c1c2ccccc2nc(/C=C/c2ccccc2O)n1-c1ccccc1O	-38	-7	82*	/	-12	3	56*	63*
COC(=O)C1=C(C)NC(C)=C(C(=O)OC)C1c1ccccc1[N+](=O)[O-]	1	-3	97*	/	24	11	53*	28
CCn1nc(-c2ccccc2)nc2c(=O)n(C)c(=O)nc1-2	-37	-101	74*	-12	-84	16	73*	23
CN1CC=C(/C=C/c2ccc(-c3ccccc3)cc2)CC1	-75	-104	-13	53	-3	-91	/	/
CCCCC1(CC)COP(=O)(OCC(Cl)(Cl)Cl)OC1 (stereo not given)	/	/	/	3	/	/	/	/
O=C(Nc1cccc(C(F)(F)F)c1)OC1CN2CCC1CC2 (stereo not given)	6	12	3	3	-22	-2	/	/
SMILES	KLF5 inhibitor	697 NFkB inh	Mdm2 MdmX PPI	Gli-Sufu block	aSyn UTR inh	Jurkat NFkB inh	Mdm2-MdmX conf	Full FLuc ctr
Cc1cccc(N2C(=O)NC(=O)/C(=C\c3cccn3-c3ccc(Cl)cc3)C2=O)c1	-5	25	73*	16	1	22	40	69*
CC1CCC(C(C)C)C(OC(=O)Cn2c(COc3ccccc3)[n+](C)c3ccccc32)C1 (stereo not given)	-2	-25	98*	34	66*	24	96*	54*
OC(c1cccc(Cl)c1)(c1cccc(Cl)c1)C1CN2CCC1CC2 (stereo not given)	-31	20	74*	14	-27	33	59*	56*
Cc1ccc(-n2c(/C=C/c3ccccn3)nc3ccccc3c2=O)cc1	-38	9	59*	10	-28	-6	17	/
O=c1[nH]c2ccccc2n1C1CCN(CCCC(c2ccc(F)cc2)c2ccc(F)cc2)CC1	5	-18	66*	0	-49	20	10	/
C[C@H]1CCC[C@H](O)CCCCCc2cc(O)cc(O)c2C(=O)O1	-20	9	30	3	-58	7	/	/
O=C1C(=O)c2cccc3cccc1c23	-23	20	33	7	-1	4	/	/
C#CCOc1cc(C2C3=C(COC3=O)Nc3cc4c(cc32)OCO4)ccc1OC (stereo not given)	52	-9	59*	-12	78*	39	58*	80*
OC[C@@H](O)CCl	/	14	10	/	-10	2	/	/

Assay outcomes (PubChem BioAssay)
